In PubChem BioAssay:
Calls of active or inactive are those of the source. Unless noted, the rule behind the calls is not given here.

What was measured:
[1] = resazurin metabolic signal in HepG2 cells – cell-based, resazurin fluorescence, 24 h, PK04 Diversity Set, profiling panel (AID 1172); settings: HepG2 viability, higher = more signal
[2] = budding yeast growth changes without added modifier – OD600, strain BY4716, 24 h, basal condition, primary screen (AID 1173); settings: S. cerevisiae BY4716 growth, OD600, 24 h; higher = more signal, called active from +8 up or from −8 down
[3] = viability profiling in MM1S myeloma cells – cell-based, resazurin fluorescence, basal, 24 h, PK04 Diversity Set, profiling panel (AID 1174); settings: higher = more signal, called active from +8 up or from −8 down;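 note: MM1S multiple myeloma cell line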
[4] = molecular target: Dihydroorotate dehydrogenase (quinone), mitochondrial (Plasmodium falciparum (isolate 3D7)) (UniProt Q08210); assay: inhibition of P. falciparum DHODH – biochemical, C-terminal His tag, absorbance 600 nm, primary screen (AID 1175); settings: PfDHODH enzyme, DCIP absorbance 600 nm; higher = more signal, called active from +8 up or from −8 down;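 note: recombinant parasite enzyme with a five histidine tag at its C terminus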
Dihydroorotate dehydrogenase (quinone), mitochondrial (Plasmodium falciparum (isolate 3D7)), sequence (Q08210 whole entry, looked up): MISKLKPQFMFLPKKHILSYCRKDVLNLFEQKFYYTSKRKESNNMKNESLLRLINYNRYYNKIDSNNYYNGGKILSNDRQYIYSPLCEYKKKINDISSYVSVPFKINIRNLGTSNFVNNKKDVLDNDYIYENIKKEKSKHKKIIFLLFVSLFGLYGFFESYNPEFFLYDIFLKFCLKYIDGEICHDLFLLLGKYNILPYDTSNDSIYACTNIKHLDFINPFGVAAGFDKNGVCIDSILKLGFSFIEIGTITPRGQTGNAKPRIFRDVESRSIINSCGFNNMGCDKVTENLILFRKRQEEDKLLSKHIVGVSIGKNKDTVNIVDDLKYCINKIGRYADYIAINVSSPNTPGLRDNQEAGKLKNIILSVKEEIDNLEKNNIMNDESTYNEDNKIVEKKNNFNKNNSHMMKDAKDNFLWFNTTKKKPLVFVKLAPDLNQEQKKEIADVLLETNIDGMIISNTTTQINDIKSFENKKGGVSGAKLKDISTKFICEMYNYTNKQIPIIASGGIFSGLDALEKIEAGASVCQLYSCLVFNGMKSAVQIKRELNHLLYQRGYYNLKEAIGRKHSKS

[5] = inhibition of PAO1 biofilm formation – strain PAO1, LB-PBS medium, absorbance 600 nm, primary screen (AID 1176); settings: P. aeruginosa PAO1 growth/biofilm, A600, 12 h; higher = more signal
[6] = growth modulation of vineyard yeast isolate – strain RM11-1a, OD600, basal, 24 h, primary screen (AID 1177);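 note: cultures grown under basal conditions with no added stressor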; settings: S. cerevisiae RM11-1a growth, OD600, 24 h; higher = more signal, called active from +8 up or from −8 down
[7] = growth of efflux-deficient E. coli DRC39 – strain DRC39, OD650, 24 h, E. coli filamentation inducers, primary screen (AID 1178);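 note: growth measured as culture turbidity by optical density at 650 nm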; settings: E. coli DRC39 acrAB, higher = more signal, called active from +8 up or from −8 down
[8] = growth of efflux-deficient E. coli DRC39 – strain DRC39, OD650, 48 h, E. coli filamentation inducers, primary screen (AID 1179);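 note: screen aims at cell division blockers that make cells filament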; settings: E. coli DRC39 delta-acrAB growth, higher = more signal, called active from +8 up or from −8 down
[9] = viability profiling in RPMI8226 myeloma cells – cell-based, resazurin fluorescence, basal, 24 h, PK04 Diversity Set, profiling panel (AID 1180); settings: higher = more signal;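 note: RPMI8826 multiple myeloma cell line at 5000 cells per well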
[10] = molecular target: E3 ubiquitin-protein ligase XIAP (Homo sapiens) (UniProt P98170); assay: small molecules binding XIAP protein – biophysical, small-molecule microarray, fluorescence 635 nm, primary screen (AID 1181); settings: higher = more signal;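 note: score merges 667 nm emission and signal to noise over triplicate slides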
E3 ubiquitin-protein ligase XIAP (Homo sapiens), sequence (P98170 whole entry, looked up, the tested form may be a part): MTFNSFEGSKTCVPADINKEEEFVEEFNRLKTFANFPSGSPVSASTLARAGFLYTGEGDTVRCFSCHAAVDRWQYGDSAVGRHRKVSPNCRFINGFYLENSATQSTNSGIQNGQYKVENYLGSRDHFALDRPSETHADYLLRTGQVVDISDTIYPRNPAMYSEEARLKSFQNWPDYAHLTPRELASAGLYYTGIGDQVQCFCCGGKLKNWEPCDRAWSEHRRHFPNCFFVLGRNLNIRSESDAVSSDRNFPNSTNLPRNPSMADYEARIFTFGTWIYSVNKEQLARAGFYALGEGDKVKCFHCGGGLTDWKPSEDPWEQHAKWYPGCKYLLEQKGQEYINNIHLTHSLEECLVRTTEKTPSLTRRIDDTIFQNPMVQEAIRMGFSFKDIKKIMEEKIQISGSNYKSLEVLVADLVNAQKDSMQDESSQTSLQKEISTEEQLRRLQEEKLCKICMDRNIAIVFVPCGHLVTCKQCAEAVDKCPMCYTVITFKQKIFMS

[11] = test system: XIP peptide (Xip251-270) binding; assay: XIP fragment 251-270 binding compounds – biochemical, small-molecule microarray, fluorescence 635/667 nm, 0.1 µg/mL protein, primary screen (AID 1182); settings: fluorescent protein binding, 635 nm, higher = more signal, called active from +8 up or from −8 down
XIP peptide (Xip251-270) = assay: compounds binding XIP fragment 251-270 – biochemical, small-molecule microarray, fluorescence 635/667 nm, 0.5 µg/mL protein, primary screen (AID 1183); settings: fluorescence 635 nm, higher = more signal
[12] = blood-stage malaria parasite viability loss – strain 3D7, DAPI fluorescence, 100 nL, primary screen (AID 1184);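 note: parasites grown inside human red blood cells in medium with human serum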; settings: P. falciparum 3D7 growth, 3 d, higher = more signal
[13] = molecular target: Homeobox protein Hox-A13 (Mus musculus) (UniProt Q62424); assay: disruptors of Hoxa13 oligonucleotide interaction – biochemical, fluorescence polarization, labeled oligonucleotide, primary screen (AID 1185); settings: Hoxa13:DNA binding, 15 min, higher = more signal, called active from +8 up or from −8 down
Homeobox protein Hox-A13 (Mus musculus), sequence (Q62424 whole entry, looked up): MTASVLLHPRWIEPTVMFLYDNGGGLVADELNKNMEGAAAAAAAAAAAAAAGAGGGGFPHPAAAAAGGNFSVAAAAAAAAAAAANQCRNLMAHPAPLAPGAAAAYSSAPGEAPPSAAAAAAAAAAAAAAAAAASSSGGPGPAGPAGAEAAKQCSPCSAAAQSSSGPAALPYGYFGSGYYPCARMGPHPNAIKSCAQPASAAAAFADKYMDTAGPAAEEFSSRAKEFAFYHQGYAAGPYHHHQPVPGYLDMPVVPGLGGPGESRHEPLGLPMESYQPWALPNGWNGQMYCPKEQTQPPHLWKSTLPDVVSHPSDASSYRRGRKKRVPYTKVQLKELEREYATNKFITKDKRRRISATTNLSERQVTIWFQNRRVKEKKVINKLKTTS

[14] = blockers of DNA damage checkpoint Chk1 activation – imaging, HeLa, hydroxyurea, phospho-Chk1 antibody, percent positive cells, primary screen (AID 1186); settings: hydroxyurea-induced phospho-Chk1 immunofluorescence imaging, higher = more signal
[15] = blockers of DNA damage checkpoint Chk1 activation – imaging, HeLa, hydroxyurea, phospho-Chk1 nuclear intensity, primary screen (AID 1187); settings: hydroxyurea-induced phospho-Chk1 immunofluorescence imaging, higher = more signal

| SMILES | z-score [1] | z-score [2] | z-score [3] | composite z-score [4] | z-score [5] | z-score [6] | z-score [7] | z-score [8] | z-score [9] | composite z-score [10] | composite z-score [11] | composite z-score (XIP peptide (Xip251-270)) | z-score [12] | z-score [13] | z-score [14] | z-score [15] |
| --- | --- | --- | --- | --- | --- | --- | --- | --- | --- | --- | --- | --- | --- | --- | --- | --- |
| CC(C)NC(=O)[C@@]1(c2ccc([N+](=O)[O-])cc2)CC(=O)N(CC23CC4CC(CC(C4)C2)C3)[C@@H]1c1ccc(CO)cc1I | -3.37 | -0.722 (inactive) | -4.2 (inactive) | -0.304 (inactive) | 0.761 (inactive) | 0.835 (inactive) | -0.398 (inactive) | -0.226 (inactive) | -4.86 | 0.0178 | 0.805 (inactive) | 0.704 | -0.705 | -3.26 (inactive) | -0.122 (inactive) | 1.16 (inactive) |
| O[C@@H](Cc1ccccc1)[C@H]1C2C=CCCC(c3ccccc3)=C2CN1Cc1cccc(Cl)c1 (stereo not given in full) | 0.689 | -3.75 (inactive) | -0.146 (inactive) | 0.426 (inactive) | 1.56 (inactive) | -0.53 (inactive) | 3.04 (inactive) | 1.85 (inactive) | -0.0337 | 0.25 | -0.241 (inactive) | 0.27 | 0.514 | -5.87 (inactive) | -0.215 (inactive) | 0.0934 (inactive) |
| CN1C(=O)C2C=CC(C(O)c3ccc(Br)cc3)N(N(c3ccccc3)c3ccccc3)C2C1=O (stereo not given) | -0.456 | 0.431 (inactive) | -1.19 (inactive) | 1.02 (inactive) | 1.01 (inactive) | 1.32 (inactive) | -0.499 (inactive) | -0.283 (inactive) | -0.629 | -0.0255 | 0.654 (inactive) | 0.266 | -0.233 | -0.704 (inactive) | 0.63 (inactive) | 0.0215 (inactive) |
| COc1ccccc1CN1C(=O)c2ccccc2[C@@H](C(=O)NCC(F)(F)F)[C@@H]1c1ccc(CO)cc1 | 1.06 | 0.403 (inactive) | -1.15 (inactive) | 0.338 (inactive) | 0.512 (inactive) | -0.0178 (inactive) | 0.796 (inactive) | 1.69 (inactive) | 0.268 | -0.148 | -0.51 (inactive) | 0.561 | -1.19 | -2.99 (inactive) | -0.188 (inactive) | 0.158 (inactive) |
| CCCC[C@@H]1C[C@H]1[C@@H](NS(=O)(=O)c1cccc2cccnc12)c1ccc(-c2ccccc2)cc1 | -0.279 | 0.444 (inactive) | -0.251 (inactive) | -0.151 (inactive) | 0.411 (inactive) | 0.269 (inactive) | -0.366 (inactive) | -0.166 (inactive) | -0.611 | -0.0559 | -0.111 (inactive) | -0.239 | -0.299 | -0.507 (inactive) | -0.121 (inactive) | 0.189 (inactive) |
| CO[C@H]1O[C@H](CO)[C@@H](OC(=O)Nc2ccc3c(c2)OCO3)[C@H](OC(=O)Nc2ccccc2-c2ccccc2)[C@@H]1OC(=O)Nc1ccccc1-c1ccccc1 | -0.659 | 1.42 (inactive) | -0.443 (inactive) | 0.237 (inactive) | 1.14 (inactive) | 2.33 (inactive) | -0.243 (inactive) | -0.0545 (inactive) | -0.427 | 0.28 | 1.03 (inactive) | 0.561 | -2.6 | -2.64 (inactive) | -0.313 (inactive) | -0.199 (inactive) |
| N#Cc1ccc(NN2C(C(O)c3cccc4ccccc34)C=CC3C(=O)N(c4ccccc4)C(=O)C32)cc1 (stereo not given) | -0.707 | 0.185 (inactive) | -0.605 (inactive) | 0.199 (inactive) | 0.487 (inactive) | 0.806 (inactive) | -0.586 (inactive) | 0.434 (inactive) | -0.28 | 0.0791 | 0.366 (inactive) | 0.684 | -0.0446 | 1.05 (inactive) | -0.145 (inactive) | 0.137 (inactive) |
| COCCOC(=O)N1C(=O)[C@@]2(c3cc(C#CCNC(N)=O)ccc31)[C@H](c1ccc(O)cc1)N1[C@H](c3ccccc3)[C@H](c3ccccc3)OC(=O)[C@H]1[C@@H]2C(=O)N1CCCCCCC1 | -0.0455 | 1.01 (inactive) | -0.172 (inactive) | 0.0489 (inactive) | 0.553 (inactive) | 0.517 (inactive) | 0.474 (inactive) | -0.188 (inactive) | -0.336 | -0.212 | 0.348 (inactive) | 0.561 | -0.0743 | -0.578 (inactive) | 0.149 (inactive) | 0.452 (inactive) |
| CC(C)(C)OC(=O)CC[C@]1(C(N)=O)COC(c2ccc(OCCCO)cc2)=N1 | -0.722 | 0.0462 (inactive) | -1.43 (inactive) | 0.0996 (inactive) | 0.134 (inactive) | -0.788 (inactive) | -0.34 (inactive) | 0.381 (inactive) | -0.751 | 0.276 | 2.48 (inactive) | 0.223 | 0.0099 | -1.89 (inactive) | 0.764 (inactive) | 0.572 (inactive) |
| C=CCC(OC(C)=O)[C@@H]1[C@@H](N(Cc2cc3ccccc3o2)C(=O)Cc2ccc(F)cc2)c2cc(OCCCO)ccc2N1C(=O)Cc1ccc(OC)cc1 (stereo not given in full) | 0.217 | -0.449 (inactive) | 0.301 (inactive) | -1.66 (inactive) | 0.632 (inactive) | -0.711 (inactive) | -0.201 (inactive) | -0.416 (inactive) | -0.115 | 0.0769 | -0.386 (inactive) | -0.0246 | 0.163 | -2.68 (inactive) | 0.784 (inactive) | 0.0687 (inactive) |
